This is a sample that favours compounds with a hit; in the whole collection about 2.3% have one here.
aDG glyco act: alpha-DG glycosylation activation; Pro5-aDG cells, alpha-DG glycosylation AlphaScreen (IIH6); 0% Pro5, 100% B10-LARGE cell signal; activation, % at 10 µM; 360,000 tested, 0.22% active; AID 624168;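 active = activation of at least 8% versus controls, or a plate z-score of at least 8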;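 also: Pro5 are CHO cells carrying HIG-tagged alpha-DG that lacks glycosylation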
H9c2 TAG inh: triacylglycerol accumulation inhibition; H9c2 cells, Nile Red lipid (TAG) fluorescence; cells loaded with 200 µM oleic acid; AID 651582; 230,000 tested, 0.66% active; inhibition, % at 12.5 µM;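 active = pattern-corrected inhibition of lipid staining of at least 50% with the nuclear-stain viability signal not falling by more than 50%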
Cardio protect: modulators protecting cardiomyocytes from myocardial damage. H9c2 cardiomyocytes, H2O2 injury protection, ATPLite, 2 h. protection from H2O2 cell death, % at 20 µM. 360,000 tested, 0.63% active. AID 588492;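 active = compounds giving at least 50% protection of heart cells from peroxide-induced death in the single-dose screen, raw or plate-pattern-corrected value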
beta cell repl: inducers of beta-cell replication in MIN6 cells. 330,000 tested, 0.29% active. proliferation, % at 10 µM. MIN6 cells proliferation, ATPlite luminescence, 48 h; cells starved in 0.2% serum; 100% = growth in 10% serum;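 active = compounds whose signal lies at least 3.5 SD above the mean of all wells on their plate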
Calpain2 inh: calpain II (pig) inhibition; purified calpain II, fluorogenic peptide substrate, 30 min; 220,000 tested, 0.37% active; inhibition, % at 16 µM;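 active = inhibition above about 50%, limit read from the data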
FAS-TE inh: blocks the thioesterase domain of human fatty acid synthase; P49327; 360,000 tested, 0.67% active; AID 602261; recombinant FAS-TE, OMFH fluorogenic substrate, fluorescence endpoint; inhibition, % at 15 µM;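 active = compounds whose normalised, plate-corrected inhibition of enzyme fluorescence in the single-dose primary screen is 50% or more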
A number is an active result; – = inactive; · = no result shown.

SMILES	aDG glyco act	H9c2 TAG inh	Cardio protect	beta cell repl	Calpain2 inh	FAS-TE inh
CCOc1cc(CNCCc2ccc(S(N)(=O)=O)cc2)ccc1OCc1ccc(Cl)cc1	–	67	–	–	–	–
COC(=O)c1ccc(CNC(=O)/C=C/[C@H]2O[C@@H](n3cc(C)c(=O)[nH]c3=O)C[C@@H]2O)cc1	–	·	–	·	·	–
O=C(CCNC(=O)C1CCN(S(=O)(=O)c2ccccc2)CC1)NCc1ccc(Cl)cc1Cl	–	·	–	–	·	–
COc1ccc(-c2noc(COc3ccc4c(c3)OCO4)n2)cc1	–	·	–	–	–	–
Cc1nc2nc(C(F)(F)F)[nH]c2nc1C	–	–	–	·	·	–
CCCCn1c(NC(=O)c2ccccc2)nc2ccccc21	–	·	81	–	–	–
COc1ccccc1CCC(=O)NNC(=O)Cn1nc(C)cc1C	–	–	–	·	·	–
Nc1cc(S(=O)(=O)N2CCCCC2)ccc1Oc1ccccc1	–	–	–	–	51	–
CCC1CCCCN1C(=O)c1cc(COc2ccc3ncccc3c2)on1 (centres undefined)	7.6	–	–	–	–	–
COC(=O)C1=C(C)N(Cc2ccccc2)C(=NCc2cccc(Cl)c2)N[C@H]1c1cccc(F)c1	–	120.2	–	–	·	–
COc1ccc(N(C(=O)CCl)C(C(=O)NCCc2ccccc2)c2cccs2)cc1 (centres undefined)	–	·	–	·	–	63
CCOc1cccc(Nc2cc3n(c(=O)n2)CCc2cc(OC)c(OC)cc2-3)c1	–	·	60	–	–	–
COc1cccc(NC(=O)CN(C)C(=O)c2ccc(-n3cncn3)c([N+](=O)[O-])c2)c1	–	–	–	–	·	–
CC(NC(=O)c1cc2c(=O)n(C)c3ccccc3c2n1C)c1ccc2c(c1)OCCO2 (centres undefined)	–	–	72	–	·	–
Cc1cccc(OCCCC(=O)NNC(=O)c2ccccn2)c1	–	–	50	–	·	–
COc1ccc([C@H]2[C@H](C(=O)OC(C)(C)C)N3N=Cc4ccccc4C3C23C(=O)c2ccccc2C3=O)cc1OC (some centres undefined)	9.9	·	–	–	–	–
O=C1C=C(N2CCOCC2)c2ccccc2C1=O	–	·	–	–	·	–
CCn1c(NC(=O)c2ccccc2)nc2ccccc21	–	–	–	–	–	–
O=C(Nc1ccc(Cl)cc1)c1nc[nH]c1C(=O)NCCCCNC(=O)c1[nH]cnc1C(=O)Nc1ccc(Cl)cc1	–	110	–	–	·	–
Cc1ccc(C)c(NC(=O)CCC(=O)NNC(=O)COc2cc(C)ccc2C)c1	–	–	–	–	·	–
Cc1ccc(OCCNC(=O)c2cc(C(=O)NCCOc3ccc(C)cc3)cc([N+](=O)[O-])c2)cc1	–	·	–	–	–	–
CCOc1ccc(C(C(=O)NC2CCCC2)N(C(=O)c2snc(C(N)=O)c2N)c2cccc(O)c2)cc1 (centres undefined)	–	·	81	–	·	–
Cc1ccc(S(=O)(=O)c2cc3c(=O)n4cccc(C)c4nc3n(C3CCCCC3)c2=N)cc1	–	·	–	–	·	–
Cc1ccc(-c2cc(NC=O)c3ncc(-c4cnn(C)c4)n3c2)cc1	–	–	–	·	·	–
COc1cccc(-n2c(SCC(=O)OC(C)C)nnc2-c2cccnc2)c1	–	·	–	–	52.0	–
SMILES	aDG glyco act	H9c2 TAG inh	Cardio protect	beta cell repl	Calpain2 inh	FAS-TE inh
COc1ccc(C(=O)CSc2cc(C)[nH]c(=O)n2)cc1	–	·	–	–	·	–
CC(C)COC(=O)N1CCCCC1c1cc(C(=O)Nc2ccccc2)no1 (centres undefined)	–	–	–	·	·	–
CN(C(=O)COC(=O)/C=C/c1cccc([N+](=O)[O-])c1)C1CCS(=O)(=O)C1 (centres undefined)	–	–	–	–	–	–
CCn1c2ccccc2c2cc(NC(=O)c3cccc([N+](=O)[O-])c3)ccc21	–	–	–	–	·	–
O=C(Nc1ccc(-c2nc3cccnc3s2)cc1)c1ccco1	–	–	–	–	–	–
COC[C@@H]1CCCN1c1ccc2c(c1)O[C@@H](COCc1ccccc1)CN([C@H](C)c1ccccc1)S2(=O)=O	–	·	·	·	·	–
COc1ccc2cc3cc(C(=O)Nc4cc(OC)c(OC)c(OC)c4)oc3nc2c1	–	–	58	–	–	–
Cc1cccc(CN2CCC(n3nccc3NC(=O)CCCc3ccccc3)CC2)n1	–	–	–	–	·	–
COc1ccc(-c2oc3c(OC)c(OC)c(OC)c(O)c3c(=O)c2OC)cc1OC	–	·	72.0	–	–	–
CC(OC(=O)Cn1[nH]c(=O)c2ccccc2c1=O)C(=O)NC1(C#N)CCCCC1 (centres undefined)	–	–	70	–	·	–
CCN1CCc2c(sc(NC(=O)c3ccc(S(=O)(=O)N(C)c4ccccc4)cc3)c2C(=O)NC)C1	43	–	57	–	·	–
CNC(=O)COC(=O)/C=C/c1cn(-c2ccccc2)nc1-c1ccc(C)o1	–	–	56	–	–	–
Cn1ccc2c(N3CCCCC3)cc3c(c21)C1CCC3O1 (centres undefined)	–	·	–	·	·	–
CN1CCc2c(sc(N)c2C(=O)O)C1	–	·	–	–	–	–
CC1=Nc2ccccc2N=C(NC(=O)CN2CCN(c3ccccc3)CC2)C1c1ccccc1 (centres undefined)	–	–	–	–	56.6	–
O=C(COC(=O)CC1CCCCC1)Nc1c(Cl)cccc1Cl	–	–	–	–	·	–
C=CCN1[C@H](COCc2ccccc2)C=CS1(=O)=O	–	·	–	·	·	–
COc1cc2c(cc1CNC[C@H]1O[C@@H](n3ccc(N)nc3=O)[C@H](O)[C@@H]1O)OCO2	–	–	–	·	·	–
NC1=C(Cl)C(=O)c2ccccc2C1=O	21.6	65.9	–	·	·	–
CC[C@H](C)[C@@H]1NC(=O)c2cc([N+](=O)[O-])cc(F)c2NCCCC[C@@H](C(N)=O)NC(=O)[C@H](CC(N)=O)NC1=O	–	–	–	–	–	–
CCc1ccc(C(=O)NNC(=O)[C@H](C)NC(=O)c2ccco2)cc1	–	–	–	–	·	–
O=C(COC(=O)CSc1ccc([N+](=O)[O-])cc1)NCCC1=CCCCC1	–	–	–	–	·	–
O=C1C=C(N2CCOCC2)c2cccc3cccc1c23	–	–	61	·	·	–
Cn1c(=O)c2c(nc(NCc3cccnc3)n2Cc2cccc(C(F)(F)F)c2)n(C)c1=O	–	–	73	–	–	–
COc1ccc(COC(=O)C2CC(=O)N(Cc3ccccc3)C2)cc1 (centres undefined)	–	–	–	–	·	–
CC[C@@H]1C=C(C(=O)O)[C@H](c2ccc(OC)c(OC)c2)N1S(=O)(=O)c1ccc(C)cc1	–	–	–	–	·	–
